In PubChem BioAssay (Tox21):
Inconclusive results are not listed. Unmarked numbers belong to inactive results. The call rests on the fitted dose curve; in most records, active means well fitted cell-killing curve with a large enough effect in the repeat runs; inconclusive means weak or mixed curves, or effect the other way; inactive means no such curve, though single readings can be large or run the other way.

Test: qHTS assay to identify small molecule agonists of the farnesoid-X-receptor (FXR) signaling pathway - cell viability counter screen (AID 743218); further: nearly all actives have a fitted effect of over 45% in size
Settings: FXR-bla HEK293T viability, CellTiter-Glo luminescence, 16 h; series mostly up to 62.6 µM; viability change, negative = cytotoxic: at the top concentration
Description: U.S. Tox21 Program National Center for Advancing Translational Sciences [NCATS] NIH Chemical Genomics Center [NCGC] U.S. Environmental Protection Agency [EPA] National Institutes of Environmental Health Sciences [NIEHS] National Toxicology Program [NTP] U.S. Food and Drug Administration [FDA] Tox21 Assay Overview: The farnesoid-X-receptor (FXR), a nuclear hormone receptor, is highly expressed in liver, intestine, kidney and adrenal cortex. Natural ligands of FXR are the bile acids (Cholic acid, Chenodeoxy cholic acid etc). FXR is an important regulator of diverse metabolic pathways, including the bile acid homeostasis, lipid and glucose metabolisms. FXR regulates the expression of target genes by binding either as a monomer or as a heterodimer with the retinoid X receptor (RXR). Numerous studies have reported that FXR exerts protective function during cholestasis, diabetes, liver regeneration, and cancer. To identify compounds that activate FXR signaling, GeneBLAzer FXR-UAS-bla HEK 293T cell line (Invitrogen, Carlsbad, CA) containing a beta-lactamase reporter gene under the control of a UAS response element was used to screen the Tox21 10K compound library. The cytotoxicity of the Tox21 compound library against the FXR-bla cell line was tested in parallel by measuring the cell viability using CellTiter-Glo assay in the same wells.
Tox21 Assay Protocol Summary: FXR-bla cells were dispensed at 5000 cells/5uL/well in 1536-well black wall/clear bottom plates using a Multidrop Combi (Thermo Fisher Scientific, Waltham, MA) dispenser. After the assay plates were incubated at 37 C and 5% CO2 for 5 h, 23 nL of compounds dissolved in DMSO, positive controls or DMSO only was transferred to the assay plate by a Pintool station (Kalypsys, San Diego, CA). The assay plates were incubated at 37C for 16 h. After 1 uL of LiveBLAzerTM B/G FRET substrate was added using a Bioraptr Flying Reagent Dispenser (FRD) workstation (Beckman Coulter, Indianapolis, IN), the plates were incubated at room temperature for 2 h, and fluorescence intensity was measured by an Envision plate reader (PerkinElmer, Shelton, CT). For cell viability readout that measures cytotoxicity, 4uL/well of CellTiter-Glo reagent was added into the assay plates using a Bioraptr FRD. After 30 min incubation at room temperature, the luminescence intensity in the plates was measured using a ViewLux plate reader (PerkinElmer).
On the % scale 0 is the no-effect control and ±100 the full control effect.

| Compound | viability change, negative = cytotoxic |
| --- | --- |
| NC(=O)c1c(Cl)cccc1Cl | 4.2% |
| C=C(C)C(=O)NCCC[N+](C)(C)C | -6.42% |
| CCN1CCN(c2cc3c(cc2F)c(=O)c(C(=O)O)cn3C2CC2)CC1 | 1.04% |
| Cn1ccc2cc3c(cc21)CCN3C(=O)Nc1cccnc1 | 2.57% [at 29.1 µM] |
| CCCCCCCCCCCCCCCCCC(=O)OCCCCCCCCCCCCCC(C)C | 21.3% |
| NC(N)=NS(=O)(=O)c1ccc(N)cc1 | -0.455% |
| CC(C)(O)c1ccccc1 | 7.32% |
| CCCOCC(C)OCC(C)O (stereo not given) | 1.6% [at 81.1 µM] |
| COc1ccc(NC(C)=O)cc1 | -3.75% [at 81.1 µM] |
| COC[C@H](c1ccc(C(F)(F)F)cc1)N1CCN(C2(C)CCN(C(=O)c3c(C)ncnc3C)CC2)C[C@H]1C | -4.62% |
| CC1=CC(C)C(C=O)C(C)C1 (stereo not given) | 0.681% |
| CCCCCCC(=O)OCC | -10.4% |
| CCOC(=O)Cn1c(=O)sc2cccc(Cl)c21 | -20.6% |
| NS(=O)(=O)c1cc2c(cc1Cl)NC(CSCc1ccccc1)=NS2(=O)=O | 1.92% |
| CCC(=O)Nc1cccc(N)c1 | 1.18% |
| Cn1cnc2c(=O)[nH]c(N)nc21 | 3.79% |
| C=CCOc1nc(OCC=C)nc(OCC=C)n1 | 8.88% |
| O=C1OC(=O)c2cc([N+](=O)[O-])ccc21 | -6.77% |
| NC(CS)C(=O)O (stereo not given) | 1.92% |
| COC(C(=O)O)c1ccccc1 (stereo not given) | -11% |

| Compound | viability change, negative = cytotoxic |
| --- | --- |
| O=c1[nH]c2ccccc2c(=O)n1CCCl | -7.49% |
| CCCCCCCCCCCCI | 3.73% [at 81.1 µM] |
| CC1CCN(CCCC(=O)c2ccc(F)cc2)CC1 | -2.82% |
| CC(=O)c1ccc(C)cc1 | 45.1% |
| CCCCCN(CCCCC)C(=O)C(CCC(=O)O)NC(=O)c1ccc(Cl)c(Cl)c1 (stereo not given) | 2.42% |
| C#CC(C)(O)CC(C)C (stereo not given) | 3.87% |
| COC(=O)C1=C(C)NC(C)=C(C(=O)OCC(C)=O)C1c1ccccc1[N+](=O)[O-] (stereo not given) | -0.325% |
| CCCCCCOC(=O)c1ccccc1O | 1.42% |
| C=C[Si](OC)(OC)OC | 31.4% |
| OC1OC[C@@H](O)[C@H](O)[C@H]1O (stereo not given in full) | 12.6% |
| C=C(C)[C@H]1CC=C(C)CC1 | 6.07% |
| CCCCCCCCCCCl | -1.53% [at 81.1 µM] |
| Nc1nc2c(ncn2CCC(CO)CO)c(=O)[nH]1 | -1.45% |
| CCC(C(=O)NC(N)=O)c1ccccc1 (stereo not given) | 1.51% |
| OCC(O)[C@@H](O)[C@H](O)[C@H](O)CO[C@H]1O[C@H](CO)[C@@H](O)[C@H](O)[C@H]1O (stereo not given in full) | -0.714% |
| CO | 37.5% |
| CCCCCCCCCCC1CO1 (stereo not given) | -5.61% |
| Cc1ccccc1Br | 17.3% |
| N#CCc1ccccc1[N+](=O)[O-] | 3.4% |
| C=C(C)[C@@H]1CCC2=CC(=O)C[C@@H](C)[C@]2(C)C1 | -2.31% |
